# Bioassay records deposited in PubChem BioAssay by several laboratories.
# Most compounds without a hit are left out; they make up all but 1.5% or so of the library.
# SSB-PriA inh: blocks PriA binding to SSB C-terminal tail; AID 1272365; AlphaScreen SSBct-PriA binding, biotinylated peptide; 0.6% of 430,000 active; inhibition, % at 33 µM; in the data active = inhibition mostly above about 37%, no sharp cut-off; inactive = mostly below about 20%;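 also: plate controls were negative control peptide for no effect and reference peptide for full effect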
# TcdB inh: inhibitors of Clostridioides difficile toxin B glycohydrolase; P18177; TcdB glycohydrolase enzymatic assay, plate reader; inhibition, % at 9.99 µM; 0.24% of 350,000 active; in the data active = inhibition above about 10%
# PrPC TRFRET: reduces human prion protein on the cell surface; P04156; cell surface PrPC, TR-FRET read-out; inhibition, % at 13.8 µM; 0.43% of 370,000 active; in the data active = inhibition above about 24%; also: 0% = median of the test wells and 100% = reference compound wells
# Vc quorum ag: induces V. cholerae light production without autoinducers; V. cholerae BH1578 lux reporter, luminescence, 6 h; activation, % at 18.7 µM; 0.16% of 350,000 active; AID 588436; in the data active = activation mostly above about 9.7%, no sharp cut-off
# DUSP3 inh: inhibitors of human VHR1 phosphatase (DUSP3); recombinant VHR phosphatase, pNPP absorbance; inhibition, % at 13.3 µM; 0.52% of 290,000 active; in the data active = inhibition above about 50%
# CCHF vOTU inh: CCHFV vOTU protease inhibition; Pep-AMC fluorescence; inhibition, % at 11.5 µM; 0.55% of 370,000 active; in the data active = inhibition above about 30%; also: 0% = vehicle wells with enzyme and 100% = no enzyme wells
# The depositor's hits bear a star; i = inactive; . = no result shown; ! = not active in a repeat.
SMILES,SSB-PriA inh,TcdB inh,PrPC TRFRET,Vc quorum ag,DUSP3 inh,CCHF vOTU inh
NS(=O)(=O)c1ccc(CNC(=O)NC2(c3ccccc3)CC2)cc1,-17,0,7,0,50*,-2
COC(=O)CSc1ccc2nnc(-c3ccccn3)n2n1,77*,.,.,.,.,.
COc1ccc(S(=O)(=O)NCC2CCN(C3CCCC3)CC2)cc1Cl,0,.,.,.,.,.
Cn1cccc1C(CNC(=O)C(=O)Nc1ccc2c(c1)OCO2)N1CCc2ccccc2C1 (stereo not drawn),-19,.,.,.,.,.
O=C(Nc1ccccc1)Nc1nc(C(=O)O)cs1,63*,.,.,.,.,.
Cc1cccc(N2CCN(C(=O)c3ccc(Cl)c(S(=O)(=O)N4CCc5ccccc5C4)c3)CC2)c1C,0,.,1,0,59*,-8
O=C(c1ccccc1)N1CCN(C2CCCCC2)CC1,2,.,-4,i,-16,-7
Cc1nc2ccc(Cl)cn2c(=O)c1NC(=O)NCc1ccccc1,-16,.,.,.,.,.
COc1ccc(CCN2CC(C(=O)Nc3nnc(Cc4ccccc4)s3)CC2=O)cc1OC (stereo not drawn),-1,1,4,i,.,0
Cc1ccc(-n2ncc3c(C4CC4)nn(CC(=O)N(C(C)C)C(C)C)c(=O)c32)c(C)c1,-3,.,.,.,.,.
COc1cc(OC)c(NC(=O)Cn2cnc3c(sc4ccccc43)c2=O)cc1Cl,-9,.,.,.,.,.
CCN(CC)CCCNC(=O)c1nn2c(C(F)(F)F)cc(-c3ccccc3)nc2c1Cl,8,2,-25,-1,60*,7
Cc1ccc(-c2ccc(/C=C3/N=C(c4cccs4)OC3=O)o2)cc1Cl,18,.,.,.,.,.
COC(=O)c1ccc(C(=O)OC)c(NC(=O)C2Cc3ccc(C)cc3C(=O)O2)c1 (stereo not drawn),-5,.,.,.,.,.
COC(=O)C1=C(c2ccc(F)cc2OCc2ccccc2)C[C@@H]2CC[C@H]1N2C(=O)NCc1ccc(N(C)C)cc1,46*,1,9,i,.,13
c1ccc(-c2c(-c3ccccc3)n(Cc3ccco3)c3ncnc(NCCCn4ccnc4)c23)cc1,52*,.,-10,-1,11,5
Clc1ccc(NNc2ccnc3cc(Cl)ccc23)cc1,76*,.,1,i,10,6
CCc1nc(SC(CC)C(=O)OC)c2c(=O)n(C)c(=O)n(C)c2n1 (stereo not drawn),-8,.,.,.,.,.
O=C(Nc1nc(-c2ccccn2)cs1)c1ccccc1Cl,100*,.,.,.,.,.
CC1CC(=O)N(c2ccc(NCCc3ccc(O)cc3)c([N+](=O)[O-])c2)C1=O (stereo not drawn),27,12*,-43,0,12,16
O=C(CSc1c2c(nc3cc(Cl)ccc13)CCCC2)NCCN1CCOCC1,-5,2,13,i,-1,2
CCOc1ccccc1CNC(=O)c1cn(-c2cccc(Cl)c2)nn1,-16,.,.,.,.,.
O=C(c1cccc(C(F)(F)F)c1)N1CCC2(CC1)OCCS2,-18,.,.,.,.,.
CC(C)S(=O)(=O)c1nc2ccccc2n1Cc1ccccc1F,-11,.,.,.,.,.
CCCCC1=CC2=C(c3ccco3)C(=O)C(C)(OC(=O)c3ccc(OC)cc3)C(=O)C2=CN1Cc1ccccc1 (stereo not drawn),2,1,31*,i,7,5
SMILES,SSB-PriA inh,TcdB inh,PrPC TRFRET,Vc quorum ag,DUSP3 inh,CCHF vOTU inh
CCN1CCN(Cc2ccc(NC(=O)c3ccc(C)c(NC(=O)c4cncc(-c5cccs5)c4)c3)cc2C(F)(F)F)CC1,47*,.,.,1,.,.
O=C1c2ccccc2C(=O)c2cc(S(=O)(=O)NCc3ccco3)ccc21,36,.,.,.,.,.
Cn1c(=O)cc(Nc2ccccc2)[nH]c1=O,-3,0,-3,-1,38,-11
Cc1cccc(NC(=O)C2=C(O)c3ccccc3N(C)S2(=O)=O)c1,-1,.,5,-2,18,0
CCOCCn1c(=NC(=O)C(C)C)sc2cc(NC(C)=O)ccc21,37*,.,.,.,.,.
COc1ccc(CNS(=O)(=O)c2ccc(OC)cc2)cc1,-14,.,5,-1,12,13
Cc1ccccc1C(C(=O)NC1CCCCC1)N(C(=O)c1ccccn1)c1cccnc1 (stereo not drawn),15,14*,-3,-1,21,11
COc1ccc(-n2ccnc2SCC(=O)Nc2cc(C)ccc2C)c(OC)c1,39*,.,.,.,.,.
COc1ccc(F)cc1S(=O)(=O)NCCC(O)c1cccc2ccccc12 (stereo not drawn),4,.,.,.,.,.
Oc1ccc(CNc2cccc(F)c2)c2cccnc12,45,.,-2,.,.,.
COC(=O)C1(C)CCc2cc(OC)ccc2C1=O (stereo not drawn),2,.,-4,2,-4,8
O=C(c1cnn(-c2ccccc2)n1)N1CCc2oncc2C1,-8,.,.,.,.,.
Cc1cc(N=Nc2ccccc2C)ccc1N,81*,1,1,-1,.,10
C[C@H]1CCc2c(sc3ncnc(SCC(=O)Nc4ccc5c(c4)OCCO5)c23)C1,-5,.,.,.,.,.
O=C(c1nnn(-c2ccccc2)c1CSc1ncccn1)N1CCc2ccccc2C1,1,.,.,.,.,.
O=C(N/N=C/c1ccc[nH]1)c1ccccc1OCc1ccccc1Cl,.,2,9,-1,57*,3
COc1ccc(-c2nn(CC(=O)Nc3ccc(Cl)c(Cl)c3)c(=O)c3ccccc23)cc1,-9,.,-4,1,52*,9
CCCN(CCC)CCCNC(=O)c1ccc(CS(=O)(=O)c2c(Cl)cccc2Cl)o1,-5,1,-5,0,55*,-8
C[C@@H]1CN([C@H](C)CO)S(=O)(=O)c2ccc(-c3ccncc3)cc2O[C@@H]1CN(C)Cc1ccc(Oc2ccccc2)cc1,.,11*,.,.,.,.
O=C(Nc1nnc(C2CCCO2)o1)C(c1ccccc1)c1ccccc1 (stereo not drawn),84*,.,.,.,.,.
COCCN=c1scc(-c2cc(OC)ccc2OC)n1N=Cc1c[nH]c2ccccc12,66*,.,.,.,.,.
COC(=O)C1=C(c2ccccc2OCc2ccccc2)C[C@@H]2CC[C@H]1N2C(=O)NCc1ccc(N(C)C)cc1,53*,0,8,i,.,5
c1ccc(-c2ccc(SCc3cccnc3)nn2)nc1,76*,2,-5,-1,23,0
Cc1nnc(C2CCCN(C(=O)c3ccc(F)c(F)c3)C2)s1 (stereo not drawn),6,.,.,.,.,.
Cc1cc([C@@H](O)CCNC(=O)Nc2ccc(Cl)c(Cl)c2)c(C)o1,3,.,.,.,.,.
O=C(O)c1ccc2ccc3ccccc3c2c1,-8,-1,6,-1,.,9
CCc1ccccc1NC1=NCC(=O)N1C1CCCC1,-4,0,-3,i,53*,8
COc1ccc(Cl)cc1C(=O)Nc1cnc(-n2nc(C)cc2C)nc1,-1,.,.,.,.,.
COc1ccc(C(=O)/C(C#N)=N/Nc2ccc([N+](=O)[O-])cc2)cc1,.,1,2,i,71*,-7
COc1ccc(NC(=S)NN=C2CC(C)(C)Oc3ccc(O)cc32)cc1,47*,.,.,.,.,.
